D1 PAM = human D1 dopamine receptor positive modulation | HEK293 TREx D1 cells, calcium flux, dopamine EC20 potentiation | potentiation, % at 10 µM | 360,000 tested, 0.036% active | P21728; in the data active = potentiation above about 30%; note: 0% is about no effect
Target sequence (P21728 whole entry, looked up): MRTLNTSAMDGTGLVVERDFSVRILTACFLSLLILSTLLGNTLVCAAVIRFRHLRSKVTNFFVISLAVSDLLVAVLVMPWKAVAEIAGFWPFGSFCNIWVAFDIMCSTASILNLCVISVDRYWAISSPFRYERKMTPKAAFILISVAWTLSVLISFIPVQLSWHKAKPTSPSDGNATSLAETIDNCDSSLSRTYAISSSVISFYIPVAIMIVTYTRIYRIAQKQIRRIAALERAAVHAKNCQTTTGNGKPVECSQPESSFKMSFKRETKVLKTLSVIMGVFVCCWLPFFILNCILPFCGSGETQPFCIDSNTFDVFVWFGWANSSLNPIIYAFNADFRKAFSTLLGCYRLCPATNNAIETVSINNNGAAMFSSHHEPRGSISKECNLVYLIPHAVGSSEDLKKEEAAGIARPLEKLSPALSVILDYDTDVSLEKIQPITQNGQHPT
D1 agonist = agonists of human D1 dopamine receptor. HEK293 T-REx D1 cells, calcium flux, agonist mode. activation, % at 2 µM. 360,000 tested, 1% active. AID 504660; note: 0% is about no effect
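Inducible HEK293 T-REx D1 cells, force-coupled to calcium signalling, were plated at 4000 cells/well with tetracycline and held overnight at 30 C. After no-wash calcium dye loading, compound-evoked calcium rise over 180 s flagged agonists.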
TRHR enhancer-1 = TRH receptor (human) allosteric enhancement. P34981. TRHR cells, fluo-8 calcium fluorescence, EC20 TRH enhancement. enhancement, % at 2 µM. 360,000 tested, 0.66% active. AID 493056; in the data active = enhancement above about 30%; note: 0% is about no effect
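TRHR-expressing cells loaded with fluo-8 calcium dye were read kinetically (ex 480/em 530) during compound addition, then stimulated with an EC20 of TRH (10 nM final). Enhancement of the Gq-mediated intracellular calcium response was scored.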
TRHR agonist-1 = agonists of human TRH receptor; activation, % at 2 µM; TRHR cells, calcium flux fluo-8, FDSS agonist mode; 360,000 tested, 0.18% active; P34981; note: 0% is about no effect
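Read-out: compound-evoked intracellular calcium rise in TRHR cells, fluo-8 dye, kinetic FDSS fluorescence at 1 s/cycle following a 10-cycle baseline. Cells cultured overnight before dye loading (30 min–1.5 h, RT).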
D1 antagonist = human D1 dopamine receptor antagonism; P21728; HEK293 TREx D1 cells, calcium flux, dopamine EC80; stronger effect = lower value; activity change, negative = inhibition, % at 10 µM; 360,000 tested, 3.2% active; AID 504652; in the data active = activity change below about -30%; note: % is set by controls: 0 for no effect and ±100 for the full control effect
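After overnight tetracycline induction at 30 C, force-coupled D1 HEK293 cells took up a no-wash calcium dye at room temperature. Compounds were added and monitored 180 s, and the response to EC80 dopamine was then recorded.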
TRHR enhancer-2 = confirmation of human TRH receptor allosteric enhancers | shares compounds with TRHR enhancer-1 | TRH receptor cell assay, enhancer confirmation qHTS | activity change, negative = inhibition, % at 46.1 µM | AID 493076 | 970 tested, under 10 active; active = well fitted curve in the direction sought with a large enough effect; inconclusive = small, poorly fitted or top-dose-only effect, or another doubt; inactive = no such curve, though single readings can be large; an effect the other way counts as inactive or inconclusive;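 note: compound effect scored on response to added TRH at EC20 of 10 nM; 0% is about no effect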
TRHR agonist-2 = human TRH receptor agonism confirmation. shares compounds with TRHR enhancer-1. TRHR-expressing cells, agonist activation read-out. Potency, µM (titrated, usually from 46.1 µM), for the others: top-dose activation, usual class: activators. 970 tested, 8% active; active = well fitted curve in the direction sought with a large enough effect; inconclusive = small, poorly fitted or top-dose-only effect, or another doubt; inactive = no such curve, though single readings can be large; an effect the other way counts as inactive or inconclusive; note: potency is the fitted concentration of half-maximal effect; 0% is about no effect; nearly all actives have a fitted effect of over 75% in size
The depositor's hits bear a star; ? = inconclusive; nt = not tested or not shown. Shown are actives, neighbours in structure and some others; about 4.7% of the full set was active somewhere. Cut-off read from the data, not from the text of the source, unless noted: active = activation above about 30%; inactive = the rest.

SMILES | D1 PAM | D1 agonist | TRHR enhancer-1 | TRHR agonist-1 | D1 antagonist | TRHR enhancer-2 | TRHR agonist-2
Cc1ccc2cc(NC(=O)c3ccccc3C)ccc2n1 | 6 | 2 | 50* | 0 | 20 | 2 | 1%
COc1ccc(OC)c(/C=C/c2nc3ccccc3[nH]c2=O)c1 | -1 | 62* | -4 | 26 | -2 | 5 | 18µM*
O=C(Cc1ccccc1)N1CCN(C(=O)c2ccco2)CC1 | -5 | -1 | 2 | 1 | 9 | nt | nt
CC(NC(=S)NC(=O)c1ccccc1Br)c1ccccc1 (stereo not drawn) | -4 | 2 | 47* | 0 | 21 | -4 | -1%
CN1CCN(S(=O)(=O)c2cccc(C(=O)Oc3ccc(C(C)(C)C)cc3)c2)CC1 | -4 | 7 | 50* | 1 | -30* | 12 | 2%
Cc1ccc(C(=O)N2CC=C(c3ccccc3)CC2)o1 | -2 | 0 | -3 | 0 | -6 | nt | nt
CCOC(=O)c1[nH]c(C)c(CCC(=O)NCc2ccc(OC(C)C)cc2)c1C | -1 | -1 | -10 | 0 | -11 | nt | nt
CCc1ccccc1NC(=O)N1CCC(CN2CCc3ccccc3C2)CC1 | 3 | 5 | 2 | 0 | -4 | nt | nt
Cc1nc2scc(C)n2c(=O)c1S(=O)(=O)N1CCN(c2ccccn2)CC1 | nt | 7 | -4 | -1 | 1 | nt | nt
COc1ccccc1N1CCN(Cc2nc3ccccc3[nH]2)CC1 | 7 | 1 | 50* | 0 | -10 | 5 | -1%
CCOC(=O)c1ccccc1NC(=O)COC(=O)C1CCN(S(=O)(=O)c2ccccc2C(=O)OC)CC1 | -1 | 10 | 0 | 1 | -1 | nt | nt
COc1cccc(-n2cc(C(=O)OCc3ccc(Cl)cc3)c3ccccc3c2=O)c1 | -2 | 6 | 5 | 2 | -12 | nt | nt
CCO[C@H]1OC(C(=O)N2CCN(Cc3ccc4c(c3)OCO4)CC2)=C[C@@H](c2ccc(Br)cc2)[C@@H]1CCCO | -2 | 0 | 49* | 0 | -11 | -3 | 1%
Cc1ccccc1CS(=O)(=O)c1ncc(Cl)c(C(=O)Nc2nnc(C(C)C)s2)n1 | 3 | -1 | 0 | 0 | 8 | nt | nt
COc1ccc(-c2csc3nc(-c4ccc(Cl)cc4)oc(=O)c23)cc1 | -2 | 0 | 3 | 1 | -5 | nt | nt
CC1CCCN(C(=O)Cn2nnc(-c3ccc(S(C)(=O)=O)cc3)n2)C1 (stereo not drawn) | 0 | 4 | 41* | 0 | 6 | -3 | -1%
O=C(COc1ccc(Cl)cc1)Nc1ccccc1C(=O)OCc1cc(=O)n2ccsc2n1 | 0 | -1 | -3 | 0 | -15 | nt | nt
COC(=O)c1cc(-c2ccc(Cl)cc2Cl)n[nH]1 | 0 | 2 | 3 | 1 | -4 | nt | nt
CCc1ccccc1NC(=O)CN1C(=O)CCc2cc(S(=O)(=O)N3CCCCC3)ccc21 | 1 | 0 | -16 | -1 | 18 | nt | nt
O=C1/C(=C\c2ccc(O)cc2)SC(=S)N1c1cccnc1 | -6 | 66* | -2 | 36* | -2 | -6 | ?
Cc1ccc2[nH]c(CSc3nnc(NC(=O)c4ccccc4F)s3)cc(=O)c2c1 | 0 | 1 | 0 | 0 | -32* | nt | nt
CCN(CC)CCCNC(=S)N1CCN(c2nc(-c3ccccc3)cs2)CC1 | -19 | 29 | 42* | 2 | -37* | -9 | ?
Fc1ccc(CNc2ncccn2)cc1 | 9 | -1 | 42* | -1 | -13 | 2 | -1%
Cc1cc2occ(CC(=O)N(CCC(C)C)c3c(N)n(Cc4ccccc4)c(=O)[nH]c3=O)c2cc1C | 10 | 0 | 5 | 0 | 2 | nt | nt
COc1ccc(CC(=O)NCC(c2cccs2)S(=O)(=O)c2ccc(Cl)cc2)cc1 (stereo not drawn) | 5 | -4 | -1 | -1 | nt | nt | nt
SMILES | D1 PAM | D1 agonist | TRHR enhancer-1 | TRHR agonist-1 | D1 antagonist | TRHR enhancer-2 | TRHR agonist-2
Cc1ccc(-n2c(SCC(=O)NCc3ccc(F)cc3)nc3c([nH]c4ccccc43)c2=O)cc1 | -3 | 4 | 3 | 0 | 8 | nt | nt
CCC(=NCc1ccco1)c1c(C(F)(F)F)[nH]n(-c2nc3ccccc3s2)c1=O | 1 | 4 | -3 | -1 | 5 | nt | nt
Clc1ccc(OCCNCCc2ccccc2)cc1 | -10 | 25 | 43* | 1 | -18 | 9 | 9%
N#C/C(=C/c1ccc(N2CCOCC2)o1)C(=O)NC1CCCCC1 | -5 | 113* | 2 | 47* | -5 | ? | 21µM*
O=C(Cc1ccccc1)NCC(=O)N1CCCCC1 | 0 | 3 | 43* | 1 | 12 | -3 | 1%
CN(CCc1cnn(C)c1)C(=O)C1CCC(=O)N(CC2CCCCC2)C1 (stereo not drawn) | 1 | 2 | 66* | 1 | -2 | -9 | -1%
CC1CCCC(CC(=O)O)(CC(=O)O)C1 (stereo not drawn) | 0 | -2 | 5 | 0 | 20 | nt | nt
CCCCN1C(=O)C2Cc3c([nH]c4ccccc34)CN2C1=S (stereo not drawn) | 1 | 16 | -4 | 6 | -33* | nt | nt
O=C(O)c1ccc(N/N=C/c2ccc(F)c(F)c2)cc1 | -5 | 3 | 47* | 0 | 6 | -9 | -1%
O=C1CC(Nc2ccc(N3CCOCC3)cc2)C(=O)N1c1cccc(C(F)(F)F)c1 (stereo not drawn) | -8 | 10 | 46* | -1 | -9 | 0 | -1%
COc1nc(N)nc(CC(=O)C2CC2)n1 | -5 | 3 | 62* | 0 | -3 | -2 | -1%
O=C1CC(NS(=O)(=O)c2ccc(F)cc2)CN1c1ccc2c(c1)OCCO2 (stereo not drawn) | -4 | 4 | 3 | 0 | 13 | nt | nt
CCOC(=O)Cc1nnc(NC(=O)COc2ccc(C)cc2)s1 | -4 | 17 | 41* | 1 | -18 | ? | 2%
Cn1c2ccccc2c2nnc(SCC(=O)NC3CC3)nc21 | nt | 2 | -6 | 0 | -3 | nt | nt
Cc1ccc(CNC(=O)C2CCCN2S(=O)(=O)c2ccc(F)cc2)cc1 (stereo not drawn) | -5 | 0 | 47* | -1 | 13 | -4 | 2%
CCOC(=O)Cn1c(=O)n(-c2ccccc2OC)c2nc(-c3ccc(C(C)C)cc3)nc(C(N)=O)c21 | 0 | 9 | 0 | 1 | -9 | nt | nt
CC(=O)Oc1c(Sc2ccccc2[N+](=O)[O-])c(C)nn1C(C)(C)C | 0 | 2 | 58* | 0 | 6 | -7 | ?

Bioassay records (PubChem BioAssay)
